In article PMC4336329 (PLoS ONE, 2015):
Screen size: about 310,000 compounds; about 14,000 (4.5%) showed an effect of 50% or more. Effects have a minus sign here. This excerpt belongs to a sample that is enriched for strong results.

These molecules were tested against human ether-à-go-go-related gene (hERG) potassium channel (human, UniProt Q12809) (assay: primary screen, population patch clamp on CHO cells stably expressing hERG; higher = less effect of the substance).
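Also: peak tail current of the secondary pulse compared with the same well before compound.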

human ether-à-go-go-related gene (hERG) potassium channel, sequence (Q12809 whole entry, looked up): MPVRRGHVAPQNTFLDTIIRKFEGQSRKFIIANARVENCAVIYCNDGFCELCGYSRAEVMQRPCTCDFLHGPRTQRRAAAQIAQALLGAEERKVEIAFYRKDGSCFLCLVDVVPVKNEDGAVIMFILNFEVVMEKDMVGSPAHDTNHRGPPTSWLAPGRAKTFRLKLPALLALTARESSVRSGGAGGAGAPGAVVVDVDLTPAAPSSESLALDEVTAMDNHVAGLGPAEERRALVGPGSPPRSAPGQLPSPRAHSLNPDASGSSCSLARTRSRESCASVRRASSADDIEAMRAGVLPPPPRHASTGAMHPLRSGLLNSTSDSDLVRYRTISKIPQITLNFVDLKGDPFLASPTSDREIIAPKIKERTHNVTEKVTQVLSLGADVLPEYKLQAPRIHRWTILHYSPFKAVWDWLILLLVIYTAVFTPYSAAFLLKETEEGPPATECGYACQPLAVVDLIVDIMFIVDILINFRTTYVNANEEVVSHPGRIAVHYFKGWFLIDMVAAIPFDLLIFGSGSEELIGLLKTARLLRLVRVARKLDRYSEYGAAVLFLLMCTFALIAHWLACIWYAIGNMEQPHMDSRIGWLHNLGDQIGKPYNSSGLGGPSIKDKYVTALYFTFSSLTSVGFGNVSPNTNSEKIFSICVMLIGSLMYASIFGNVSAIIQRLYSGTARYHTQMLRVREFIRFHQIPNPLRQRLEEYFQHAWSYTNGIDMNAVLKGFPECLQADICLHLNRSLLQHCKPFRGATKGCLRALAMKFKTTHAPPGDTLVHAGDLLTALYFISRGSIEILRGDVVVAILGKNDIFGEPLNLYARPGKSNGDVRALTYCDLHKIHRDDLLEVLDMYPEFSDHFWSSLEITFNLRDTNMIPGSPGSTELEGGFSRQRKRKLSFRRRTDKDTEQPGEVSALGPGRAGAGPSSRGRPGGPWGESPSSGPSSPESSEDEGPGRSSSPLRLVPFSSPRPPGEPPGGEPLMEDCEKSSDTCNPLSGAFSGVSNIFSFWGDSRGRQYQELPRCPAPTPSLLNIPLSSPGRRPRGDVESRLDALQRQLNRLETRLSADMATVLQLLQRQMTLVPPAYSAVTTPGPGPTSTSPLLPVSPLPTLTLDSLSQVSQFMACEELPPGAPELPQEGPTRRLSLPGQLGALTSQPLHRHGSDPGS

Row | Structure (SMILES) | hERG current change (%, negative = inhibition) at 10uM [%]
1 | C(=N\Nc1nc(Nc2ccccc2)nc(Nc2ccccc2)n1)/c1cccnc1 | -4.87
2 | COc1ccc(CCNC(=O)C2CCN(S(=O)(=O)c3ccc(NC(C)=O)cc3)CC2)cc1OC | 9.83
3 | Cc1ccc(-c2nc(NC(=O)CSc3nnc4scc(-c5ccccc5)n34)ns2)cc1 | -1.19
4 | CC(C)C(=O)Nc1nc2ccc(S(C)(=O)=O)cc2s1 | 5.14
5 | CCOc1ccccc1C(=O)Nc1cc(C)ccc1NC(=O)c1ccco1 | -75.3
6 | Fc1ccc(CN2CCN(c3ncccn3)CC2)cc1 | -3.32
7 | O=C(NCC(c1cccs1)N1CCOCC1)C1CCN(S(=O)(=O)c2c(Cl)cccc2Cl)CC1 (centres unmarked) | -27.3
8 | Cl.OCCCCNCc1cc(Br)ccc1OCc1ccccc1F | -24.7
9 | CCCN1CCN(C2CCCCC2NS(=O)(=O)c2ccc(Cl)cc2)CC1 (centres unmarked) | -63.4
10 | Cc1cccc(NC(=O)C2C(c3ccccc3)C2(Cl)Cl)c1 (centres unmarked) | -5.35
11 | CCC(=O)N1CCN(c2nc(CC)nc3sc4c(c23)CCCC4)CC1 | -71.7
12 | O=C(Nc1ccc(Cl)cc1)C1C2C=CC3(O2)C1C(=O)N(CCN1CCCCC1)C3C(=O)NC1CCCCC1 (centres unmarked) | -44.1
13 | CC1=C(C)CC(C(=O)N2CCN(C/C=C/c3ccccc3)CC2)C(C(=O)O)C1 (centres unmarked) | 8.99
14 | Cl.OC(CCCCN1CCCCC1)c1ccccc1 (centres unmarked) | -18.1
15 | COc1ccc(CSc2n[nH]c(C)n2)cc1[N+](=O)[O-] | 26.2
16 | CCn1cc(CN2CCC(C(=O)Nc3ccc(Oc4cccnc4)cc3)CC2)c(C)n1 | -18.4
17 | COc1ccc(C2NC(=O)CCC2[N+](=O)[O-])cc1OC (centres unmarked) | 10.1
18 | O=C(CSc1cn(Cc2cccc(F)c2)c2ccccc12)NCc1ccc(F)cc1 | 9.86
19 | Cc1ccc(C(=O)COC(=O)c2nc3nccc(C)n3n2)c(C)c1 | -7.14
20 | O=[N+]([O-])c1cc([N+](=O)[O-])c2nonc2c1Nc1ccccc1O | 10.3
21 | Cc1ccc(S(=O)(=O)N2CCN(C(=O)CCC(=O)NC3CCCc4ccccc43)CC2)cc1 (centres unmarked) | -17.3
22 | CC(=O)Nc1nc(C)c(Oc2ccc(Cl)cc2Cl)c(=O)[nH]1 | 10.5

Row | Structure (SMILES) | hERG current change (%, negative = inhibition) at 10uM [%]
23 | CCCn1c2ccccc2c2cnn(CC(=O)NCCCN3CCN(c4ccccc4)CC3)c(=O)c21 | -74.2
24 | COc1ccccc1/C=C/CN1CCCC(CO)(CCc2ccccc2)C1 (centres unmarked) | -74.7
25 | CCN(CC(=O)NCc1ccc(Cl)cc1)S(=O)(=O)c1ccc(F)cc1 | -19.1
26 | O=C(N/N=C/c1c[nH]c2ccc(Br)cc12)c1ccn(Cc2ccc(Cl)cc2Cl)n1 | 6.95
27 | CCOC(=O)c1cnc2ccc(OC)cc2c1NCCN1CCOCC1 | -48.5
28 | Cc1cc(C)cc(NC(=O)C2C3C=CC4(O3)C2C(=O)N(CCN2CCCCC2)C4C(=O)NC2CCCCC2)c1 (centres unmarked) | -40.3
29 | COc1ccc(-c2noc(=O)n2Cc2ccccc2Cl)cc1 | -8.73
30 | Cc1occc1C(=O)NNS(=O)(=O)c1ccc([N+](=O)[O-])cc1 | 10.5
31 | Cl.c1ccc(N2CCN(c3nc(NCc4ccco4)c4ccccc4n3)CC2)cc1 | -73.6
32 | Cc1cccn2c(=O)c3cc(C(=O)N4COCC4(C)C)sc3nc12 | 0.269
33 | O=C(Nc1c2c(nn1-c1ccccc1)CS(=O)(=O)C2)c1ccco1 | -9.21
34 | CCOc1ccccc1CN1CCCC(CNC(=O)Cc2ccc(OC)cc2)C1 (centres unmarked) | -22.1
35 | CCCCN(CC)CCCNC(=O)c1cc2cc3ccc(C)cc3nc2o1 | -53.4
36 | COc1ccc(Cl)cc1C(=O)OCC(=O)NCc1cccs1 | -28.1
37 | COc1ccc(C(=O)N/C(=C\c2ccco2)C(=O)NCc2cccnc2)cc1 | -66.7
38 | O=C(c1cccc(S(=O)(=O)N2CCOCC2)c1)N(Cc1nnc(-c2ccccc2Cl)o1)C1CC1 | -24.9
39 | Cc1ccc(N2CC(C(=O)Nc3ccc4c(c3)OCO4)CC2=O)cc1 (centres unmarked) | 9.48
40 | O=C(O)CSc1ncnc2sc(-c3ccccc3)cc12 | 23.6
41 | CC(C)Oc1ccc(CN2CCC(n3nccc3NC(=O)C3CC3)CC2)cc1 | -79.4
42 | O=C(O)C1CCN1C1CCCCC1 (centres unmarked) | 5.54
43 | COc1ccc(CCNC(=O)C2CCN(S(=O)(=O)c3cnc[nH]3)CC2)cc1OC | 13.7
44 | Cc1cc(C(=O)NC2CCCc3c2cnn3-c2ccc(C(C)(C)C)cc2)n[nH]1 (centres unmarked) | -5.84

Row | Structure (SMILES) | hERG current change (%, negative = inhibition) at 10uM [%]
45 | O=C(NCCc1nc2ccccc2[nH]1)c1ccco1 | 2.94
46 | OCCNCCCOc1cc(Cl)ccc1Cl | -14.4
47 | Cc1c(NC(=O)COc2ccccc2Cl)c(=O)n(-c2ccccc2)n1C | -4.59
48 | N#CC(c1ccc(Cl)cc1)c1ccc2c(C(F)(F)F)cc(C(F)(F)F)nc2n1 (centres unmarked) | 6.7
49 | CCNC(=S)N1CCN(C(c2ccccc2)c2ccccc2)CC1 | 2.6
50 | O=c1cccc2n1CC1CC2CN(C(c2ccccc2)c2sc3ncnn3c2O)C1 (centres unmarked) | 15.1
51 | Cc1sc2ncnc(NCC(c3ccco3)N3CCCC3)c2c1C (centres unmarked) | -51.5
52 | COc1cccc(CNc2ccccc2O)c1OCc1ccccc1F | -1.17
53 | CCCc1cc(=O)oc2cc(OCC(=O)NCCCn3ccnc3)ccc12 | -47.1
54 | NS(=O)(=O)c1cccc(NC(=O)CC2(CC(=O)O)CCCC2)c1 | 33.9
55 | COc1ccc(CCNC(=O)c2ccc(-c3ccc([N+](=O)[O-])cc3)o2)cc1OC | -60.7
56 | O=C(Nc1ccc(Cl)cc1)N1CCN(Cc2ccc3c(c2)OCO3)CC1 | -27.6
57 | COc1ccc2[nH]c(C(=O)NCc3ccccc3)c(C)c2c1.Cl | 7.03
58 | Cc1cc(NC(=O)C23CCC(C)(C(=O)O2)C3(C)C)no1 (centres unmarked) | 12
59 | O=C(CN(Cc1ccccc1Cl)C(=O)c1csnn1)NCc1ccc(F)cc1 | -50.4
60 | O=C(Cn1c(=O)cnc2ccccc21)Nc1cccc(S(=O)(=O)N2CCOCC2)c1 | -21
61 | Cn1nc(-c2ccc(C(=O)O)cc2)c2ccccc2c1=O | 11.6
62 | COc1ccc(S(=O)(=O)NCc2ccncc2)cc1NC(=O)c1ccccc1 | -34.7
63 | CCCCn1c(=O)[nH]c(=O)c2c1nc(-c1ccc(C(F)(F)F)cc1)n2C | 3.8
64 | COc1ccc(CCNC(=O)/C=C\c2ccccc2)cc1OC | -7.74
65 | COc1ccc(Cl)cc1C(=O)C1CCCN(CCO)C1 (centres unmarked) | -11.2
66 | CCOC(=O)C1(CC2CC2)CCN(Cc2ccc(C(=O)OC)cc2)CC1 | -57

Row | Structure (SMILES) | hERG current change (%, negative = inhibition) at 10uM [%]
67 | COCCn1c(C(C)C)nc2ccccc21 | 4.45
68 | COc1ccc(CNC(=O)CN(Cc2ccccc2Cl)C(=O)c2csnn2)cc1 | -34.8
69 | O=C1C(NS(=O)(=O)c2ccc(Cl)cc2)=C(N2CCCCC2)C(=O)c2ccccc21 | -13.3
70 | O=C1CCC(=O)N1CCC(c1ccc(F)cc1)c1ccco1 (centres unmarked) | 4.27
71 | COc1ccc(C)cc1NC(=O)c1ccc2c(=O)n3c(nc2c1)CCCCC3 | -42.5
72 | CCCCCc1cc(=O)oc2c(C(CCN(CC)CC)c3ccc(OC)cc3)c(OC)cc(OC)c12 (centres unmarked) | -55.2
73 | COC(=O)c1ccccc1NC(=S)N(Cc1ccc2c(c1)OCO2)Cc1cc2cc(OC)ccc2[nH]c1=O | 8.29
74 | C=CCN(CC=C)C(=O)C1CCN(S(=O)(=O)c2ccc(-n3cnnn3)cc2)CC1 | -54.4
75 | CC(C)[C@@H]1NC(=O)c2cc([N+](=O)[O-])cc(I)c2OCC[C@@H](C(N)=O)NC(=O)[C@H](CCC(=O)O)NC1=O | 2.02
76 | Cc1ccc(-c2nnn(CC(=O)N(Cc3cccs3)C(C(=O)NC(C)(C)C)c3ccco3)n2)o1 (centres unmarked) | 14.4
77 | COc1ccc(CN2CCN(C(C)C)C(CCO)C2)cc1Cn1cccn1 (centres unmarked) | 8.43
78 | COc1ccc(N=NC2=C(O)CC(C)(C)CC2=O)cc1 | -9.39
79 | Cc1oc(-c2cccc(C(F)(F)F)c2)nc1CN1CCC[C@H]1CO | -35
80 | Cc1cc(OC(C)C)c2c(-c3ccccc3)cc(=O)oc2c1 | 16.2
81 | COc1ccc(NC(=O)c2cccc(S(=O)(=O)N3CCCC3)c2)cc1OC | -4.78
82 | CCN1CCN(C2CCCCC2NS(=O)(=O)c2ccc(Cl)cc2)CC1 (centres unmarked) | -61.8
83 | CC(C)(C)c1ccc(NC(=O)CN2C(=O)NC(C)(C3CC3)C2=O)cc1 (centres unmarked) | -25.5
84 | Cl.OC(COc1c(F)cc(Br)cc1F)CN1CCc2ccccc2C1 (centres unmarked) | -72.2
85 | Cc1sc(/C=C2\C(=O)ON=C2c2ccccc2)cc1Br | 14.8
86 | CCOC(=O)c1cnc2c(ccc3ccccc32)c1NCCCN(C)C | -47
